Over roughly 33,000 sequences, “E-score (-0.5 to 0.5)” has its median near -0.054; the highest 2% begin near 0.35. The sample holds the highest values, similar sequences and a random draw of the others, so the mix is not that of the screen.
These sequences were tested against T1, Stb5 (UniProt P38699) (assay: PBM E-score (8-mer binding enrichment) (E-score (-0.5 to 0.5)); higher = stronger / more preferred TF binding). Conditions: protein concentration: 200 nM; construct: GST-full length.
T1 sequence: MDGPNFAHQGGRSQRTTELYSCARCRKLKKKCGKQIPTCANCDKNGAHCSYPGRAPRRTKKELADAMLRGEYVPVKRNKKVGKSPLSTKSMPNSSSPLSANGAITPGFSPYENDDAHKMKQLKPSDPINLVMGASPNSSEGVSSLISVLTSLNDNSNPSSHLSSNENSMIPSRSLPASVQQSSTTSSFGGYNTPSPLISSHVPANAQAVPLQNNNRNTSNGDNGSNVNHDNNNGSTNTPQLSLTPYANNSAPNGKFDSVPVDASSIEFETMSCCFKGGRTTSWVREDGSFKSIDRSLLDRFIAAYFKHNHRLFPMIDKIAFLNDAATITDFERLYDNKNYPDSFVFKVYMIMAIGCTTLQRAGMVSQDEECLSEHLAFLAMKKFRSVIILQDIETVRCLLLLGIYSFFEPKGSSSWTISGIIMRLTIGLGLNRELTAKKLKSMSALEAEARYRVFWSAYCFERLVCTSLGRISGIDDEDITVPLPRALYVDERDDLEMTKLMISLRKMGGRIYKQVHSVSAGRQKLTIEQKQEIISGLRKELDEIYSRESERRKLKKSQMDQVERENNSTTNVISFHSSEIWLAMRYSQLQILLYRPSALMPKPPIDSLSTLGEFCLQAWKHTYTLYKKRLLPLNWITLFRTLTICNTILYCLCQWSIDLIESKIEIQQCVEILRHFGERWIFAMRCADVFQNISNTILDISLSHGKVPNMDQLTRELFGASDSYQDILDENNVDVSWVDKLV
Protocol: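 Universal 'all 10-mer' protein binding microarrays (Agilent AMADID 015681) probed with GST-tagged S. cerevisiae TFs (full-length or DBD) made by in vitro transcription/translation (PURExpress), about 100-200 nM. Bound TF was detected with fluorescent anti-GST. Each ungapped 8-mer (which stands for itself and its reverse complement) is scored by the PBM enrichment score (E-score), a modified Wilcoxon-Mann-Whitney statistic from -0.5 to +0.5, computed with the Universal PBM Analysis Suite. Scale: above 0.35 generally sequence-specific binding.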

Sequence	PBM E-score
CCCCGACA	0.412
AACCCGCT	0.222
GACCGGTA	0.231
AAATGGAT	-0.168
AACATCCC	0.149
CGGGTTAC	0.0485
ACGCCAGC	-0.181
AAGTACCG	0.441
ATCGGGGC	0.356
AACCCTGG	-0.284
ACAGTACG	-0.197
TGCGGACA	0.286
ACGGCGAG	0.043
AATTCTCG	-0.186
GGTATGTA	0.18
ACGGCCGT	0.226
AGATCAAG	-0.211
CTCCGTCA	0.297
CACCGGTA	0.408
GATGAGAC	-0.136
CGGTCTCA	0.376
CGACTTAA	-0.0485
GCTCTTTA	0.0664
AATCGGTA	0.262

Sequence	PBM E-score
GGGAGTCA	-0.163
AACGCCGG	0.44
ACCCCGAA	0.37
AGCTGGTC	-0.26
GGTGCCGA	0.292
AGTCCGTC	0.389
AACCGATC	0.106
ACAATGAA	-0.0923
CGGAGGTC	0.122
ATCGGTCA	0.208
GCAAAAGA	-0.0404
ACCGCTGA	0.255
AAACTTGT	-0.145
CTAAACCC	0.233
AGGGTTAA	-0.179
AAGTGCCC	0.0216
ACAGTTAC	-0.0633
GAGAAAGC	0.0247
CGGCGCCA	0.377
AACTGCGT	-0.00018
ACATACCG	0.28
GTCGGATA	0.371
ATAGTACG	-0.0437
AGTGATAA	-0.0882

Sequence	PBM E-score
ACACCGCA	0.44
GCGGTGAA	0.345
ACCGCTAC	0.395
GCACCCGA	0.0572
TAAATCTA	-0.0639
AAGCACCT	-0.21
AGGTCCAG	-0.156
CGGTACCA	0.39
GGTGAAGA	0.0224
AAGACCGC	0.443
AAATCCGG	0.376
AGTAAAGA	0.143
GGCGGAGA	0.388
GCTTCGAA	-0.0877
GGGCAGTA	-0.0652
GAATTCTA	-0.248
GGGACTCA	-0.0395
ATACCTCG	-0.173
GGTTGGAC	-0.0385
CGGGACTA	0.451
AGACCGAG	0.177
CACCGTTC	0.368
AGTGTTTA	-0.0504
CCCCGCAC	0.236

Sequence	PBM E-score
CCTGATCA	-0.0914
CTATCCGA	0.0404
CCTGAGCG	-0.0867
AAACCGCT	0.0494
AGTCGGCG	0.239
CCGCGGTC	0.32
GTGTCGGA	0.357
CGCACCTC	-0.0539
ATGACCGA	0.31
GAGCAATA	-0.118
ATTATACA	0.0217
GGCGGTAA	0.385
AGCTGTTA	-0.234
CTCTAGAC	-0.146
ACCCCGTG	0.367
CCTTCCCG	-0.125
CAGGCCCG	0.109
TACTTTGA	-0.207
GGGACCTA	0.138
GACTAGTC	-0.117
AGAAGCCT	-0.0816
GGACTTAC	0.358

Reference: the supplement of paper PMC3334620
